Data published in the supplement of paper PMC7156485.

tested on: HCC1569; assay: cell number relative to DMSO (% of DMSO); higher = more cells (less growth inhibition / toxicity); details: concentration: 10 µM; 24 h
Summary of the method: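 Treatment: HCC1569 and TDF cells, 800 per well in 384-well plates with RPMI and 10% FBS, were given compounds at 10 µM for 24 h at 37 °C, in triplicate. Readout: after 3.7% formaldehyde fixation, cells were stained with a rabbit anti-H1.0 antibody, an AlexaFluor 647 secondary and DAPI. Reported values are H1.0 nuclear intensity or cell number as percent of the plate control, taken as the median of replicates, with positional smoothing for HCC1569.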
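Note: TDF denotes transformed human dermal fibroblasts of mesenchymal origin.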

| Compound | cell number |
| --- | --- |
| CC(C(=O)O)c1ccc(CC2CCCC2=O)cc1 (stereo not drawn) [loxoprofen] | 103 |
| CCOc1cc2ncnc(Nc3cccc(Br)c3)c2cc1OCC [Compound 56] | 76.2 |
| NC(N)=NC(CCC(=O)O)C(=O)O (stereo not drawn) [alpha-Guanidinoglutaric acid] | 104 |
| O=C1OC(=CBr)CCC1c1cccc2ccccc12 (stereo not drawn) [Bromoenol lactone] | 97.3 |
| CN1CCN(c2c(F)cc3c(=O)c(C(=O)O)cn4c3c2SCC4)CC1 [Rufloxacin] | 107 |
| Cc1nc(C(=O)N2CCC[C@H]2Cc2nnc(-c3ccccc3)o2)c(-c2ccccc2F)s1 | 96.3 |
| CCCCCN(CCCCC)C(=O)C(CCC(=O)O)NC(=O)c1ccc(Cl)c(Cl)c1 (stereo not drawn) [Lorglumide] | 100 |
| CCCCCC=CCC(O)C=CC=CC=CC(O)CCCC(=O)O [5(S),12(R)-DIHETE all trans] | 99.8 |
| O=[N+]([O-])c1cccc2c(Br)[nH]nc12 [3-Bromo-7-nitroindazole] | 116 |
| Cc1cnc(-c2cnc(NCCNc3ccc(C#N)cn3)nc2-c2ccc(Cl)cc2Cl)[nH]1 | 70.4 |
| CC(C)c1[nH]n(-c2c(Cl)cccc2Cl)c2nc(Cc3ccc(OCCO)cc3)nc(=O)c1-2 [Cdk/Crk Inhibitor] | 55 |
| Nc1ccc(C(=O)Nc2cccc(-c3nc(N4CCOCC4)c4oc5ncccc5c4n3)c2)cn1 [PIKfyve Inhibitor] | 63.9 |
| CN1CCCC1c1cccnc1.O=C(O)C(O)C(O)C(=O)O.O=C(O)C(O)C(O)C(=O)O (single isomer, unassigned; (-)) [(-)-Nicotine hydrogen tartrate salt] | 102 |
